For the first experiment, the target named is ZNF384. As to the kind of experiment: pooled miR-30 sensor sort-seq; sequence = guide strand. The settings on record: shRNA.
In the case of TTTATCTTTGTTGTGTTGCCGT, the sensor-assay potency score (higher = more potent) came to 0.173.

TTGTGTTCTCGATCTGACCTGA had a sensor-assay potency score (higher = more potent) of 0.373.

On to TTGAGCCTGAGCCTGAGCCTGG, for which the sensor-assay potency score (higher = more potent) was -0.986.

On to AATGTCAGTGAGCACATCCGGC, for which the sensor-assay potency score (higher = more potent) was -0.852.

The sequence TTGGAGTAGAATGTCAGTGAGC showed a sensor-assay potency score (higher = more potent) of -0.969.

Sequence TTATCTTTGTTGTGTTGCCGTC had a sensor-assay potency score (higher = more potent) of 0.0211.

Sequence TTGGACTCTGTGTCCATACTGA showed a sensor-assay potency score (higher = more potent) of -0.198.

A further experiment deals with ZNF428. The description is as above. The settings on record: shRNA.
Regarding TCATCTTCTTCCAAGCTGGCGT, the sensor-assay potency score (higher = more potent) is -0.345.

For TTCTTCCTCTTCGGAGTCCGGC, the sensor-assay potency score (higher = more potent) was -1.03.

In the case of TCATCATCTTCTTCCAAGCTGG, the sensor-assay potency score (higher = more potent) is -0.45.

The sequence TCACCTTGTAGCCAGGATCATA registered a sensor-assay potency score (higher = more potent) of -1.68.

The sequence TTCTAAGACAACACAGACCGGC displayed a sensor-assay potency score (higher = more potent) of 0.28.

As for TCTAAGACAACACAGACCGGCA, the sensor-assay potency score (higher = more potent) is -0.807.

For TTCCTCTTCGGAGTCCGGCTCT, the sensor-assay potency score (higher = more potent) is -0.361.

For the sequence ATATTCAGGATCGTCAGTGGTC, the sensor-assay potency score (higher = more potent) is -0.14.

For the sequence TAAGACAACACAGACCGGCAGT, the sensor-assay potency score (higher = more potent) stood at 0.279.

TGAATCAGAGGAATGCTCGGGG: the sensor-assay potency score (higher = more potent) was 0.32.

In turn, AGAGAGTGTATTCTGAATCAGA gave a sensor-assay potency score (higher = more potent) of -1.95.

Regarding TCTGAGAGAGTGTATTCTGAAT, the sensor-assay potency score (higher = more potent) is -1.43.

Another experiment deals with ZNF471. The experiment is described as above. The settings on record: shRNA.
On to TAAACATCTCATGACTTCCCAT, for which the sensor-assay potency score (higher = more potent) was -0.174.

In turn, TTCTCCAACATCATACTCCTGT returned a sensor-assay potency score (higher = more potent) of 0.565.

Sequence TTAAGGATAACTTTCTTCTGAA returned a sensor-assay potency score (higher = more potent) of -0.561.

As to TTCTCTGATGTACAGTACGGGA, the sensor-assay potency score (higher = more potent) is -1.32.

TACTCTTTGATGCTGAGTGAGT showed a sensor-assay potency score (higher = more potent) of -0.705.

The sequence TGTGACATCTCTGATGTCGAGC came in with a sensor-assay potency score (higher = more potent) of -0.679.

The sequence TAACTTTCTTCTGAACGCCTTC returned a sensor-assay potency score (higher = more potent) of -0.31.

In turn, TTTGCCAGTGTGACATCTCTGA registered a sensor-assay potency score (higher = more potent) of -0.159.

TTTCTTGTGTTTTATTACCATA displayed a sensor-assay potency score (higher = more potent) of -1.3.

In turn, TTGATGTTGAGTAAGATTGGAA had a sensor-assay potency score (higher = more potent) of -0.353.

A further experiment has as its target ZNF480. The description is as above. The settings on record: shRNA.
Consider TTGATGTTTAGTAAGGCTGGAA, for which the sensor-assay potency score (higher = more potent) is -0.447.

TTCATCTGGAAATAGCTCCAGT returned a sensor-assay potency score (higher = more potent) of 0.626.

Turning to TAACTTGTGTCTGAATGCCTTG, the sensor-assay potency score (higher = more potent) was -0.708.

The sequence TTAGTGATAACTTGTGTCTGAA gave a sensor-assay potency score (higher = more potent) of -0.0434.

On to TGAATTGTAACTAAAAACCTTG, for which the sensor-assay potency score (higher = more potent) is -0.76.

Sequence TTTCTGATGTCGTACAAGGAGC displayed a sensor-assay potency score (higher = more potent) of -1.17.

With TTTCAACTTGATTACATCCATT, the sensor-assay potency score (higher = more potent) is -1.17.

As to TTCTCTAAGGTGTACTTTCTGT, the sensor-assay potency score (higher = more potent) is -0.808.

TAATTGGTTTGTCTTCTGCATT showed a sensor-assay potency score (higher = more potent) of -1.51.

On to TTGAATTGTAACTAAAAACCTT, for which the sensor-assay potency score (higher = more potent) is -0.157.
Note: reference of the scale not given here.
